Source: PubChem BioAssay AID694 (Emory University Molecular Libraries Screening Center, 2007)
About 25 (2%) of roughly 1,300 compounds were called active. No rule for the calls is given here. Shown is part of a subset that was picked to be rich in actives.

Biological target: Estrogen receptor (Homo sapiens) (UniProt P03372)
Assay: ERα coactivator peptide binding inhibitors, primary screen, biochemical, LOPAC library, TR-FRET (AID 694);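 also: receptor was agonist-bound with estradiol present during the assay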
Settings: TR-FRET ERalpha-coactivator peptide binding, stronger effect = higher value

Sequence of Estrogen receptor (Homo sapiens) (P03372 whole entry, looked up): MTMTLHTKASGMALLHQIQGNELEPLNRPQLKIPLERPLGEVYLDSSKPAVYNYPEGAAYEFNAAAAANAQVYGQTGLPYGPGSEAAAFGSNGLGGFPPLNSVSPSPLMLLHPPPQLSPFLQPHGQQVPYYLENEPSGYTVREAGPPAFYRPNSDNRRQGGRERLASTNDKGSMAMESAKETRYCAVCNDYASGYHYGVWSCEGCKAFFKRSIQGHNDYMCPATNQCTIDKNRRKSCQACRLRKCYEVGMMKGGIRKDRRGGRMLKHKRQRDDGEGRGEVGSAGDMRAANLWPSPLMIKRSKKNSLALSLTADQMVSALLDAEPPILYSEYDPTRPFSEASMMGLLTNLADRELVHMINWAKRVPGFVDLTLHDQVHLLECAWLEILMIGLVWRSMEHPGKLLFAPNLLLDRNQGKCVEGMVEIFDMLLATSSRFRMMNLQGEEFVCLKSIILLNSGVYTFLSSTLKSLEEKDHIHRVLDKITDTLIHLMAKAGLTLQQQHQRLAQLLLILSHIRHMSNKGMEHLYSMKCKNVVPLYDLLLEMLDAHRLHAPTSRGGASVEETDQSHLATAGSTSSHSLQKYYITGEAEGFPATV

SMILES | inhibition (at 45 µM) | inhibition (inhibition, at 15 µM)
Nc1nc(N)c2nc(CNc3ccc(C(=O)NC(CCC(=O)O)C(=O)O)cc3)cnc2n1 (configuration not stated) | 1.53% (inactive) | -2.57%
N[C@@H](CCC(=O)N[C@H](CSN=O)C(=O)NCC(=O)O)C(=O)O | 1.19% (inactive) | 3.44%
O=C(Nc1cccc(C(=O)Nc2ccc(S(=O)(=O)O)c3cc(S(=O)(=O)O)cc(S(=O)(=O)O)c23)c1)Nc1cccc(C(=O)Nc2ccc(S(=O)(=O)O)c3cc(S(=O)(=O)O)cc(S(=O)(=O)O)c23)c1 | -3.86% (inactive) | -2.37%
Nc1nc2c(ncn2COC(CO)CO)c(=O)[nH]1 | -3.37% (inactive) | -1.7%
CC(C)(Sc1ccc(CCN(CCCCC2CCCCC2)C(=O)NC2CCCCC2)cc1)C(=O)O | 43.1% (inactive) | 8.46%
O=c1[nH]c2cc(Cl)c(Cl)cc2[nH]c1=O | -4.07% (inactive) | 3.65%
C[N+](C)(C)CCC(=O)c1cccc2ccccc12 | 4.57% (inactive) | 3.36%
Cc1scc2c1N(C(=O)CN1CCN(C)CC1)c1ccccc1NC2=O | -3.58% (inactive) | -4.27%
Cc1ccccc1CNc1ncnc2c1ncn2C1OC(CO)C(O)C1O (configuration not stated) | -2.05% (inactive) | -1.9%
C[N+](C)(C)CCOC(=O)CCC(=O)OCC[N+](C)(C)C | -6.43% (inactive) | 0.18%
C[n+]1cc2c3c(ccc2c2ccc4cc5c(cc4c21)OCO5)OCO3 | 7.36% (inactive) | 3.96%
NC(N)=N[C@@H](CCC(=O)O)C(=O)O | -1.09% (inactive) | 5.9%
NC(C(=O)N[C@@H]1C(=O)N2C(C(=O)O)=C(Cl)CS[C@H]12)c1ccccc1 (some centres not stated) | -11.2% (inactive) | -2.54%
Oc1cc(O)cc(/C=C/c2ccc(O)c(O)c2)c1 | 70.5% (inactive) | 32.3%
Nc1ncnc2c1nc(Sc1ccc(Cl)cc1)n2C1OC2COP(=O)(O)O[C@@H]2[C@@H]1O (some centres not stated) | 2.25% (inactive) | -0.54%
COc1cc(C(=O)OCCCN2CCCN(CCCOC(=O)c3cc(OC)c(OC)c(OC)c3)CC2)cc(OC)c1OC | -2.88% (inactive) | -1.75%
CCOC(=O)c1cnc2c(cnn2CC)c1NN=C(C)C | 1.01% (inactive) | -4.69%
COc1cc(C(O)C(=O)O)ccc1O (configuration not stated) | -7.3% (inactive) | 0.57%
CCCCCN(CCCCC)C(=O)C(CCC(=O)O)NC(=O)c1ccc(Cl)c(Cl)c1 (configuration not stated) | 0.49% (inactive) | 8.19%
CCN1/C(=C/C(C)=O)Sc2ccc(OC)cc21 | 0.62% (inactive) | -1.25%
CN[C@H](CC(=O)O)C(=O)O | -0.69% (inactive) | -0.99%
CC1=C(CC(=O)O)c2cc(F)ccc2/C1=C\c1ccc(S(C)(=O)=O)cc1 | 2.44% (inactive) | 2.34%
Oc1cc2c(c(Cl)c1O)CCNCC2c1ccccc1 (configuration not stated) | -1.88% (inactive) | 4.73%
COc1ccccc1NC(=O)Nc1nc(-c2cccnc2)nc2ccccc12 | 7.9% (inactive) | 4.04%

SMILES | inhibition (at 45 µM) | inhibition (inhibition, at 15 µM)
O=C(Nc1cc(C(=O)Nc2ccc(S(=O)(=O)O)cc2S(=O)(=O)O)cc(C(=O)Nc2ccc(S(=O)(=O)O)cc2S(=O)(=O)O)c1)Nc1cc(C(=O)Nc2ccc(S(=O)(=O)O)cc2S(=O)(=O)O)cc(C(=O)Nc2ccc(S(=O)(=O)O)cc2S(=O)(=O)O)c1 | 22.9% (inactive) | 17.2%
C=CCN1CCc2c(cc(O)c(O)c2Br)[C@@H](c2ccccc2)C1 | 2.69% (inactive) | 6.75%
Nc1c(S(=O)(=O)O)cc(Nc2ccc(Nc3nc(Cl)nc(Nc4ccc(S(=O)(=O)O)cc4)n3)c(S(=O)(=O)O)c2)c2c1C(=O)c1ccccc1C2=O | 75.2% [fluorescence artefact?] (active) | 58.5%
N=C(N)c1ccc(OCCCCCOc2ccc(C(=N)N)cc2)cc1 (tested in a mixture with another compound) | 3.73% (inactive) | 1.26%
Cc1cccc(/C=C/c2ccccc2)n1 | 4.39% (inactive) | 12.3%
CN(CCOc1ccc(C[C@H](Nc2ccccc2C(=O)c2ccccc2)C(=O)O)cc1)c1ccccn1 | 2.05% (inactive) | 2.17%
CC(=O)SCC[N+](C)(C)C | 0.72% (inactive) | -4.29%
Cn1cnc2c(NCc3ccccc3)nc(NCCO)nc21 | 3.75% (inactive) | 1.76%
CC(=O)N[C@@H](CS)C(=O)O | -7.68% (inactive) | -8.08%
O=C(O)c1cc([N+](=O)[O-])ccc1NCCCc1ccccc1 | 1.89% (inactive) | -3.54%
Cc1c(C)c2c(c(C)c1O)CCC(C)(CN1CCN(c3cc(N4CCCC4)nc(N4CCCC4)n3)CC1)O2 (configuration not stated) | -11.9% (inactive) | -0.19%
[N-]=[N+]=Nc1ccc(C(=O)CSC[C@H](NC(=O)CC[C@H](N)C(=O)O)C(=O)NCC(=O)O)cc1 | 75.4% [fluorescence artefact?] (active) | 74%
OC[C@H]1O[C@@H](n2cnc3c(NC4CCCCC4)ncnc32)[C@H](O)[C@@H]1O | -1.41% (inactive) | -1.34%
NCC(O)C1CCCCCCC1 (configuration not stated) | -4.78% (inactive) | 1.99%
CSC(N)=NCCC[C@H](N)C(=O)O | 0.58% (inactive) | -0.49%
CCCCCCCCCCCCCCSCC(=O)O | 97.7% [fluorescence artefact?] (active) | 66.6%
Cc1cc(N)c2ccccc2[n+]1CCCCCCCCCCCCCC[n+]1c(C)cc(N)c2ccccc21 | 73.8% [fluorescence artefact?] (active) | 65.9%
NC(N)=NC(N)=Nc1cccc(Cl)c1 | -5.64% (inactive) | -4.32%
COc1cc2c(CCNC(C)=O)c[nH]c2cc1O | -5.77% (inactive) | -3%
Oc1ccc(-c2nc(-c3ccc(F)cc3)c(-c3ccncc3)[nH]2)cc1 | -3.04% (inactive) | -1.6%
O=c1c(O)c(-c2ccc(O)c(O)c2)oc2cc(O)cc(O)c12 | 59.6% (inactive) | 26.6%
Cc1nc(N=Nc2ccc(S(=O)(=O)O)cc2S(=O)(=O)O)c(COP(=O)(O)O)c(C=O)c1O | -1.62% (inactive) | 2.87%
Cc1c(CC(C)(C)C(=O)O)n(Cc2ccc(Cl)cc2)c2ccc(F)cc12 | 9.14% (inactive) | 5.8%
CC[N+](C)(C)Cc1ccccc1Br | -6.37% (inactive) | -2.6%

SMILES | inhibition (at 45 µM) | inhibition (inhibition, at 15 µM)
COc1ccccc1N1CCN(CCN(C(=O)c2ccc(F)cc2)c2ccccn2)CC1 | -4.33% (inactive) | 1.39%
NC(=S)NCCCC(N)C(=O)O (configuration not stated) | -4.72% (inactive) | 3.62%
O=C(Cc1ccc(Cl)c(Cl)c1)OCCN1CCCC1 | -23.1% (inactive) | -1.83%
Cc1nc(N=Nc2cc(S(=O)(=O)O)c3cc([N+](=O)[O-])cc(S(=O)(=O)O)c3c2)c(COP(=O)(O)O)c(C=O)c1O | 60.6% (inactive) | 46.2%
Cc1cccc(C)c1NC(=O)C[N+](C)(C)C | 0.37% (inactive) | -1.43%
COc1cc2c(cc1O)CC[C@@H]1[C@@H]2CC[C@]2(C)[C@@H](O)CC[C@@H]12 | 1.97% (inactive) | 3.36%
COc1ccc2[nH]c(I)c(CCNC(C)=O)c2c1 | -2.05% (inactive) | -4.11%
CCN1CCc2nc(N)oc2CC1 | -3.72% (inactive) | -5.11%
CCCCN1CCC(COC(=O)c2cc(Cl)c(N)c3c2OCCO3)CC1 | -8.8% (inactive) | -4.44%
O=c1c2ccccc2nc2n1CCc1c-2[nH]c2ccccc12 | 2.93% (inactive) | 1.11%
O=C(O)Cc1ccc(O)c(O)c1 | 13.3% (inactive) | 9.47%
COc1ccccc1N1CCN(CCCNc2c(C)c(=O)n(C)c(=O)n2C)CC1 | -0.24% (inactive) | 1.69%
CN(C)CCN(Cc1cccs1)c1ccccn1 | 0.3% (inactive) | 3.28%
CC(=O)[C@H]1CCC2C3CC=C4C[C@@H](OS(=O)(=O)O)CC[C@]4(C)C3CC[C@@]21C (some centres not stated) | 0.32% (inactive) | 0.94%
CC(CCc1ccccc1)NCC(O)c1ccc(O)c(C(N)=O)c1 (configuration not stated) | 5.4% (inactive) | 3.9%
Cc1cnc(NC(=O)C2=C(O)c3ccccc3S(=O)(=O)N2C)s1 | 1.42% (inactive) | -3.85%
CC[N+](CC)(CC)CC(=O)Nc1c(C)cccc1C | -2.22% (inactive) | 1.79%
CCCn1c(=O)c2[nH]c(-c3ccc(OCC(=O)Nc4ccc(C#N)cc4)cc3)nc2n(CCC)c1=O | 46.8% (inactive) | 8.2%
NCCCS(=O)(=O)O | -5.28% (inactive) | -0.89%
CCCc1c(OCCCOc2ccc(OCC(=O)O)cc2)ccc(C(C)=O)c1O | -1.06% (inactive) | 5.6%
Nc1nc2c(nc(Br)n2C2OC3COP(=O)(O)O[C@@H]3C2O)c(=O)[nH]1 (some centres not stated) | -3.13% (inactive) | -2.06%
NCCNS(=O)(=O)c1cccc2cnccc12 | -4.68% (inactive) | -3.64%
NC[C@@H]1O[C@H](C23CC4CC(CC(C4)C2)C3)Cc2c1ccc(O)c2O | 6.83% (inactive) | -1.93%
